Experimental data taken from ChEMBL document CHEMBL3988442, “University of Dundee, Small-Polar-MMV Screening Library” (2021).
For some assays here: Potency and affinity values are given separately.

Key:
Design in all cases: scale not given: direction of the effect not stated beside the values
[1] = molecular target: Protein translocase subunit SecA (Escherichia coli (strain K12)) (UniProt P10408); assay: Assay to Identify E. coli SecA ATPase Inhibitors; type: functional; conditions: 30 µM
[2] = molecular target: T1, Ubiquitin-activating enzyme e1, putative (Leishmania donovani (strain BPK282A1)) (UniProt E9BSI1); assay: Leishmania donovani Ubiquitin Activating Enzyme (LdE1); type: functional; conditions: 30 µM
T1 sequence (whole entry): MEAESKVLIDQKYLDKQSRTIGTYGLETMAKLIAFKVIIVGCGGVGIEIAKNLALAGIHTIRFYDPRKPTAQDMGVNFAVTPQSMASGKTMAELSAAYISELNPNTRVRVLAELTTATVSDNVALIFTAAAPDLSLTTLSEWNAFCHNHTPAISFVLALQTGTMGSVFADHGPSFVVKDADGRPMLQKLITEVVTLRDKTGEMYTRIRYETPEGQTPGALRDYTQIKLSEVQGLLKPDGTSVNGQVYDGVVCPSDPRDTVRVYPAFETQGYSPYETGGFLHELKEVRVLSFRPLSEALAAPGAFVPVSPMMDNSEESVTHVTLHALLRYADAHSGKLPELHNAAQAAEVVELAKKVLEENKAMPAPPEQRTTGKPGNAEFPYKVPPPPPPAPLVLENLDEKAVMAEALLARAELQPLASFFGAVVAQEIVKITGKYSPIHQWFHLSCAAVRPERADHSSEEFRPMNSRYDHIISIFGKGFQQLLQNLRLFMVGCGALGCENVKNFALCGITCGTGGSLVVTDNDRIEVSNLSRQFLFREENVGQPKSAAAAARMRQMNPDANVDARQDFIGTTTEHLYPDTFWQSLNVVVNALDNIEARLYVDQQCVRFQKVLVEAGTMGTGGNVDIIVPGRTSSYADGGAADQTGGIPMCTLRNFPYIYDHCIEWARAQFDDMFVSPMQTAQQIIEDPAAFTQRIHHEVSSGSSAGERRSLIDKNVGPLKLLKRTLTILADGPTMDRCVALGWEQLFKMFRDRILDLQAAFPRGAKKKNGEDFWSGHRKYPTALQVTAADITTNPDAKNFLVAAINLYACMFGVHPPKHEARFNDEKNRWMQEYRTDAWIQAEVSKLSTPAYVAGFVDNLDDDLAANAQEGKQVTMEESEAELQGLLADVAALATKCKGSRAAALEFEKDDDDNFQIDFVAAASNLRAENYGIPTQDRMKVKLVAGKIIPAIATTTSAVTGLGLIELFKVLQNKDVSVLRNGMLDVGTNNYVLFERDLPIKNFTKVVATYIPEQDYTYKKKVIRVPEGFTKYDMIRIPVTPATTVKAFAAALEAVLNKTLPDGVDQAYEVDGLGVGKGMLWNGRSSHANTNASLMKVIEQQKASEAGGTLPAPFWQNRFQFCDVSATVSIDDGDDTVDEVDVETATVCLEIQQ

[3] = molecular target: AMP-activated protein kinase, AMPK (Homo sapiens) (UniProt P54646+O43741+P54619+Q9UGJ0+Q9Y478+Q13131+Q9UGI9); assay: AMP-dependent Kinase enzyme assay. An in vitro enzyme assay that detects ADP turnover that is directly proportional to AMPK activity. This uses naive AMPK that is activated during the assay with MK-8722; type: functional; conditions: 30 µM
[4] = molecular target: Sialic acid-binding Ig-like lectin 9 (Homo sapiens) (UniProt Q9Y336); assay: Hs-Siglec9 ALPHAscreen SOP 20170721; conditions: 10 µM
Trypanosoma cruzi = assay: Trypanosoma cruzi phosphomannomutase and mannose-1-phosphate guanylyltransferase assay; type: functional; conditions: 10 µM
[5] = molecular target: T2, Arginase-2, mitochondrial (Homo sapiens) (UniProt P78540); assay: in vitro enzyme assay to detect the production of urea directly proportional to the activity of Arginase II; type: functional; conditions: 33.3 µM; further: in the data most compounds retested in dose-response had high values
T2 sequence (whole entry): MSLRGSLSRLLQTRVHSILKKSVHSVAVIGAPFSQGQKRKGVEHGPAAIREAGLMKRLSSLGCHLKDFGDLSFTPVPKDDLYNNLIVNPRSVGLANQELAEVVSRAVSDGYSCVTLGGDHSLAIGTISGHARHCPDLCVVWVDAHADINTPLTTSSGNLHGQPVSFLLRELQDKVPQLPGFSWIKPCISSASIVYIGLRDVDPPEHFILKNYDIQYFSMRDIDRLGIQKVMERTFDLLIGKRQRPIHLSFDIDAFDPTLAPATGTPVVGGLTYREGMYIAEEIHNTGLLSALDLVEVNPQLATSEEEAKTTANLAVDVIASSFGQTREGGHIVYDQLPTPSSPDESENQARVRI

[6] = molecular target: T3, Proteasome subunit beta (Trypanosoma cruzi) (UniProt O96673); assay: Trypanosoma cruzi proteasome chymotrypsin-like activity (TcProtChymo) assay.; further: in the data most compounds retested in dose-response had high values; type: functional; conditions: 9.37 µM
T3 sequence (whole entry): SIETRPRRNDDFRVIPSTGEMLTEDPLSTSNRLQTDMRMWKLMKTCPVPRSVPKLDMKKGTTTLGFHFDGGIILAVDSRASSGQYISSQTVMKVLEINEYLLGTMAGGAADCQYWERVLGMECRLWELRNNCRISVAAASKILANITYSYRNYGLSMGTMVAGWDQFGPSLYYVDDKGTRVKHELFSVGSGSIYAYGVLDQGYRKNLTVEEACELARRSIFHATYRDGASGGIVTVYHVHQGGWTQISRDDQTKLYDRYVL

Homo sapiens = organism: Homo sapiens; assay: To identify inhibition of the IFN signalling (Jak-Stat) pathway via expression of an eGFP reporter gene under the control of an IFN-stimulated response element (ISRE) containing MxA promoter.; type: functional; conditions: 30 µM
[7] = molecular target: T4, Tyrosyl-tRNA synthetase, putative (Trypanosoma cruzi (strain CL Brener)) (UniProt Q4DSP6); assay: Trypanosoma cruzi tyrosyl tRNA synthetase (TcYRS) _High Tyrosine SOP; type: functional; conditions: 30 µM; further: in the data most compounds retested in dose-response had high values
T4 sequence (whole entry): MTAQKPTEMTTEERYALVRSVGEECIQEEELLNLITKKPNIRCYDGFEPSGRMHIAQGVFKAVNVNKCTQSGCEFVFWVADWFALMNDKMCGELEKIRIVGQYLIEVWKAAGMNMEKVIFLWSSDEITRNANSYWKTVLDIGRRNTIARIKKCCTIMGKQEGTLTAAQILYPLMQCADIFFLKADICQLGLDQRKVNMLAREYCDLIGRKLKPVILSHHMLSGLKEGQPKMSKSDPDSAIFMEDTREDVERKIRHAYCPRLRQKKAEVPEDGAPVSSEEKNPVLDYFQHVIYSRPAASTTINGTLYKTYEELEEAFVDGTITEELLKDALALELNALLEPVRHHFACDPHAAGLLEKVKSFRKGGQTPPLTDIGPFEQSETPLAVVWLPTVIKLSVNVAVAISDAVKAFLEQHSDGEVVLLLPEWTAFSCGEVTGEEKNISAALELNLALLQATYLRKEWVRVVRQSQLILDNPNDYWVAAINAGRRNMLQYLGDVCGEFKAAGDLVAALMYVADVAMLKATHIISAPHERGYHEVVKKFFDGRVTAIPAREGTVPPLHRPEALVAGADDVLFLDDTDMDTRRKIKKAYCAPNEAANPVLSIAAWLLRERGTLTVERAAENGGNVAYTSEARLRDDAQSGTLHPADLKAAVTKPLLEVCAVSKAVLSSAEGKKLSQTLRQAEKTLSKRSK

[8] = molecular target: T4, Tyrosyl-tRNA synthetase, putative (Trypanosoma cruzi (strain CL Brener)); assay: Trypanosoma cruzi tyrosyl tRNA synthetase (TcYRS) SOP; type: functional; conditions: 30 µM
[9] = molecular target: Chromo domain-containing protein 1 (Saccharomyces cerevisiae (strain ATCC 204508 / S288c) (Baker's yeast)) (UniProt P32657); assay: ScCHD-1 Enzyme Inhibition Assay; type: functional; conditions: 30 µM; further: in the data most compounds retested in dose-response had high values
Chromo domain-containing protein 1 (Saccharomyces cerevisiae (strain ATCC 204508 / S288c) (Baker's yeast)), sequence (P32657 whole entry, the tested form may be a part): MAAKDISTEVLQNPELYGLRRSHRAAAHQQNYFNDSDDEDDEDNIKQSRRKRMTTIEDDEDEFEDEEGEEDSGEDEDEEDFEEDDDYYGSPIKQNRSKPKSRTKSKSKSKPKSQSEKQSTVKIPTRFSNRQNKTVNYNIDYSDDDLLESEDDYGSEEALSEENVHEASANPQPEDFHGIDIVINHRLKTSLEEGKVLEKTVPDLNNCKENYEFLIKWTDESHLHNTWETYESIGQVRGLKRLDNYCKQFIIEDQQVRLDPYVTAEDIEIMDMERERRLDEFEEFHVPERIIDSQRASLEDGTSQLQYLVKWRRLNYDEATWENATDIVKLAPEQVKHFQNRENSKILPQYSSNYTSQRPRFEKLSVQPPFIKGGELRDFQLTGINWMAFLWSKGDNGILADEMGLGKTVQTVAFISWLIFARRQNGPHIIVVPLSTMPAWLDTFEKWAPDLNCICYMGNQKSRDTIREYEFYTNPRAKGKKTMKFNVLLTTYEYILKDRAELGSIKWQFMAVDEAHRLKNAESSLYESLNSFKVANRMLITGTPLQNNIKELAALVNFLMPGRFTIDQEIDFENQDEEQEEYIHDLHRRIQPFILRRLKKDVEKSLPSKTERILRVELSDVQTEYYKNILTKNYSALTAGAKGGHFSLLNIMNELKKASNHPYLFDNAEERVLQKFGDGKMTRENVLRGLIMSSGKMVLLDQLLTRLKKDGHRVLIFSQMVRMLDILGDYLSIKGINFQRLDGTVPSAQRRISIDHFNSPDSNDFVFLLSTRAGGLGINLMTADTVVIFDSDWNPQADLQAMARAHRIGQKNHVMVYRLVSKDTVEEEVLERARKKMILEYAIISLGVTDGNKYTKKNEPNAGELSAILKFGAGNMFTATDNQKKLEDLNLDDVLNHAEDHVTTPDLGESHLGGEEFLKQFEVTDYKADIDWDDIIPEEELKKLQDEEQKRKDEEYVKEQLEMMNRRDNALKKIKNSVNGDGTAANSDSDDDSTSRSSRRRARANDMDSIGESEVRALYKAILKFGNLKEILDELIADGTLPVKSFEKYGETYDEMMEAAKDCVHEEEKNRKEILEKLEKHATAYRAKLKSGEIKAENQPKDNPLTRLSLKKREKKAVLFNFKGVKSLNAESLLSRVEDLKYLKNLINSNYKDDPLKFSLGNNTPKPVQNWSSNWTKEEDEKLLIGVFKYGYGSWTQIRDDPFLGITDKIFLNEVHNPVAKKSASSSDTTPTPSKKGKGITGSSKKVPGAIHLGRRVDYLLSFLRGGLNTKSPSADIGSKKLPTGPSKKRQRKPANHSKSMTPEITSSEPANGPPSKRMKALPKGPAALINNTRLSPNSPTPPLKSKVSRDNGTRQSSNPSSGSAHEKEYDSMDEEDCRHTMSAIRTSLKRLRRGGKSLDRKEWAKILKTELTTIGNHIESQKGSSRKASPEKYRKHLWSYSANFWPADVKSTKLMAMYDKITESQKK

Sialic acid-binding Ig-like lectin 9 (Homo sapiens), sequence (Q9Y336 whole entry): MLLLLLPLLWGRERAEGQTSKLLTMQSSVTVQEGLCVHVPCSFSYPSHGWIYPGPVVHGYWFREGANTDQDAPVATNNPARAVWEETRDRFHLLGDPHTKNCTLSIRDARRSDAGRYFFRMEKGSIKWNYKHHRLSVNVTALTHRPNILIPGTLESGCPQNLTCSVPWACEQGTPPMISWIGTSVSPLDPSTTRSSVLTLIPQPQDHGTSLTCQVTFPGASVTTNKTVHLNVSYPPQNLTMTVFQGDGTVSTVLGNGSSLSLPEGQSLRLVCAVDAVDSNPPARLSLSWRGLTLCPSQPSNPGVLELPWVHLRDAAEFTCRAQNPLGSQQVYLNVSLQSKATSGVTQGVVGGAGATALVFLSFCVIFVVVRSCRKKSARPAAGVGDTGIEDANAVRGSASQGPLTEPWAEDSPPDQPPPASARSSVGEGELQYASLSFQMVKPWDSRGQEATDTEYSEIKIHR
Protein translocase subunit SecA (Escherichia coli (strain K12)), sequence (P10408 whole entry): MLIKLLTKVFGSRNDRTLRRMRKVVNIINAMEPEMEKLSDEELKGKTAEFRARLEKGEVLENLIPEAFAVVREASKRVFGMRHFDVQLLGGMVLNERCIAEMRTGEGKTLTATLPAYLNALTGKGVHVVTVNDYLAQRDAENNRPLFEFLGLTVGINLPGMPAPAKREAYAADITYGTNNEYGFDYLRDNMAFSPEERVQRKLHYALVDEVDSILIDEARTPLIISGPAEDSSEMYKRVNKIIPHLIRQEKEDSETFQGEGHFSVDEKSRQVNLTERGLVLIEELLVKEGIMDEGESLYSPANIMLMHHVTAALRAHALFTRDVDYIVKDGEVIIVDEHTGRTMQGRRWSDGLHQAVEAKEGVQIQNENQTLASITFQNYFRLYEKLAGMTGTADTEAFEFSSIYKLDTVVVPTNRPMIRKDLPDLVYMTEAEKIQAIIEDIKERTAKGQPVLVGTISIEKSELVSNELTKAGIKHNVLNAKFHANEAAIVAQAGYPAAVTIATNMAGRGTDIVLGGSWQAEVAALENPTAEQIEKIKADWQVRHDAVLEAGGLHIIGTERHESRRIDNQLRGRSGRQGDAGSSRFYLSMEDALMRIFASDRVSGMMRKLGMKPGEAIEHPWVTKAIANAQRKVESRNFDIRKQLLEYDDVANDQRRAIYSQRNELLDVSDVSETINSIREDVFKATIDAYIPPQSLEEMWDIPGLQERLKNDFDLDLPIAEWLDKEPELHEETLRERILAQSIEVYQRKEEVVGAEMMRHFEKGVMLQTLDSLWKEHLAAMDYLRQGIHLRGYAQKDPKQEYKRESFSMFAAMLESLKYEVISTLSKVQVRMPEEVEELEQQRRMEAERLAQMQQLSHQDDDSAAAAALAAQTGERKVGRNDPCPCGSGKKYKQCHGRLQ

SMILES | Percent Effect [1] | Percent Effect [2] | Percent Effect [3] | Percent Effect [4] | Percent Effect (Trypanosoma cruzi) | Percent Effect [5] | Percent Effect [6] | Percent Effect (Homo sapiens) | Percent Effect [7] | Percent Effect [8] | Percent Effect [9]
CN(Cc1ccsc1)C(=O)c1cccc(S(=O)(=O)NC(C)(C)C)c1 | -1.82% | 23.4% | -6.77% | -1.29% | 3% | -3.56% | 12% | 18.1% | 6.8% | 12.2% | -7.59%
Cc1nc(C2CCCN2C(=O)c2ccccc2)ncc1C(N)=O (configuration not stated) | -3.32% | 10.7% | 3.14% | 7.6% | 1.97% | -3.96% | 3.79% | 22.3% | 5.32% | 14.1% | -6.6%
CC(Cn1cncn1)NCc1nncn1C1CCCCC1 (configuration not stated) | -0.337% | 6.94% | -10.2% | 13.3% | 0.0972% | 12.4% | 14.4% | -15.2% | 8.42% | 15.4% | -5.04%
CNC(=O)[C@@]12CCC3(CCN(S(C)(=O)=O)CC3)[C@@H]1CN(S(C)(=O)=O)C2 | -2.26% | 13.5% | -10.4% | 2.21% | -3.81% | 0.248% | 6.78% | 9.73% | 1.07% | 11.1% | 1.21%
CC(NC(=O)NCc1ccoc1)c1ccc2c(c1)CCC(=O)N2 (configuration not stated) | -9.31% | -7.79% | -9.15% | 13% | 12.2% | 2.49% | 28.6% | 16.5% | 8.74% | 24.4% | -9.68%
CCN(CC)c1ccc(C(=O)NCc2cccnc2-n2cncn2)cn1 | -0.491% | 8.11% | -12.6% | 48.7% | 1.86% | 18.6% | 8.84% | 19.1% | 2.15% | 11.1% | -5.91%
Cc1nnc(SCC(=O)N2CCC3(CC2)c2ccccc2CC3O)o1 (configuration not stated) | -5.99% | 13% | -6.65% | 21.9% | 6.79% | 0% | 7.49% | -5.03% | 3.23% | 16.1% | -7.51%
CC(C)c1ncncc1C(=O)N1CCN(Cc2cscn2)CC1 | -12.5% | 13.5% | -16% | 21.4% | 10.7% | 2.03% | 5.03% | 5.44% | 6.93% | 23.2% | -8.1%
Cc1cnn(CCNCC(O)COc2c(C)ccc(C)c2C)c1 (configuration not stated) | -5.33% | 20.2% | -11.8% | 20.1% | 6.7% | -4.56% | 8.27% | -1.01% | 7.39% | 21.5% | -4.18%
Cc1nccc(C2CN(Cc3cc[nH]n3)CCO2)n1 (configuration not stated) | -1.51% | 1.35% | 9.42% | 3.04% | -1.98% | -1.16% | 4.84% | -10.9% | 0% | 3.9% | -12.4%
CCc1nc(CN2CCCC(NCc3cnn(C(C)(C)C)c3)C2)no1 (configuration not stated) | -2.85% | 2.53% | -0.494% | 3.84% | -1.6% | -1.52% | 6.63% | 14.9% | -1.48% | -1.27% | -0.901%
Fc1ccc(CCN2CCC(c3nnc(-c4cccnc4)o3)CC2)cc1 | -1.2% | 1.35% | 6.27% | -6.66% | -0.988% | -5.8% | 18.9% | 19.1% | 3.23% | 9.09% | -14%
COCC1CN(C(=O)c2cccn2C)Cc2nccn2C1 (configuration not stated) | -0.683% | 10.7% | 12.7% | -7.24% | -5.32% | 1.63% | 13.8% | 10.6% | 2.13% | 11.5% | -4.6%
COCCO[C@@H]1CCN(C(=O)c2ccc(C)o2)[C@@H]1Cc1cccnc1 | -5.36% | 0% | 9.87% | -4.82% | -3.91% | 4.17% | 8.03% | 2.29% | 5.94% | 8.54% | -1.12%
CCO[C@@H]1CO[C@@]2(CCCN(C(=O)c3ccc(OC)c(F)c3)C2)C1 | -3.5% | 10.4% | 6.36% | -0.114% | -3.06% | 11% | 16.5% | 6.86% | 11.6% | 8.97% | -7.2%
Cc1nnc2n1CCN(CCC(=O)Nc1sccc1C#N)C2 | -2.38% | 13.2% | -4.92% | 7.34% | 0.84% | -0.719% | 10.4% | 9.54% | 6.4% | 18.5% | -2.88%
O=c1cc2c(nn1CN1CCN(c3ccccc3)CC1)CCC2 | -2.18% | 12% | -4.49% | 2.85% | 0% | -1.23% | 15% | 11.5% | 6.35% | 15.4% | -9.54%
COc1ccccc1CN1C(=O)O[C@@H]2CN(c3nccs3)C[C@@H]21 | -8.53% | 0% | 2% | 2.51% | -5.75% | -3.12% | 11.2% | 15.3% | 2.73% | 3.7% | -3.84%
c1csc(-c2noc(CCCN3CCCC3Cn3cccn3)n2)c1 (configuration not stated) | -4.94% | -13.5% | -5.55% | 4.78% | 0.849% | -6.41% | -1.98% | 0.955% | 4.43% | 1.24% | -1.71%
Cc1nc(CN2CCCC2c2nc(C(C)C)no2)cs1 (configuration not stated) | -3.44% | 18.1% | -18.2% | 15.3% | 3.79% | 5.3% | 9.47% | -11.9% | 5.26% | 12.8% | -5.13%
COCc1nc(C(=O)N2CCCC2c2noc(C(C)C)n2)cs1 (configuration not stated) | -3.95% | 1.27% | 8.09% | -0.11% | -1.74% | 3.66% | -0.343% | 3.65% | 3.12% | 5.06% | 11.7%
Cc1ncc(C)c(N2CCCC(CO)(Cc3cccc(Cl)c3)C2)n1 (configuration not stated) | -3.59% | 13% | 3.66% | 15.9% | 5.61% | 9.65% | 13.1% | 34% | 7.53% | 13.6% | -6.49%
